# High-throughput results as filed in PubChem BioAssay.
# FEN1 inh – qHTS Assay for the Inhibitors of Human Flap endonuclease 1 (FEN1); Recombinant FEN1 flap cleavage, fluorescence, 15 min; Potency, µM (highest dose often 114 µM), for the others: at the highest dose activity change, negative = inhibition, hits mostly inhibitors; hit rate 0.35% among 390,000; AID 588795, 2011; note: % is set by controls: 0 for no effect and ±100 for the full control effect; nearly all actives have a fitted effect of over 65% in size
#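 FEN1 at 10 nM preincubated with compounds 15 min at room temperature, then flap DNA substrate added at 50 nM final. Signal read at 0 and 15 min; concentration-response fitted with four-parameter Hill equation.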
# Pol eta inh – qHTS for Inhibitors of Polymerase Eta. recombinant Pol eta, fluorescent DNA replication assay. Potency, µM (titrated, usually from 114 µM), without a hit: top-dose activity change, negative = inhibition, actives largely listed as inhibitors. hit rate 1.2% among 390,000. AID 588591, 2011; note: % is set by controls: 0 for no effect and ±100 for the full control effect
#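 Pol eta at 10 nM preincubated with compounds 15 min at room temperature; reaction started with fluorescent substrate (50 nM final) and read kinetically at 0 and 10 min.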
# Pol beta inh – qHTS Assay for Inhibitors of DNA Polymerase Beta. P06746. Pol beta primer extension/strand displacement, fluorescence kinetic. Potency, µM (series often up to 114 µM), inactives show top-dose activity change, negative = inhibition, hits mostly inhibitors. hit rate 1.3% among 340,000. AID 485314, 2010; note: % is set by controls: 0 for no effect and ±100 for the full control effect
#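 Reaction started by 50 nM substrate onto compound-treated Pol beta (10 nM, 15 min preincubation, room temperature); plates read at 0 min and 10 min. Normalized concentration-effect data fitted by four-parameter Hill equation.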
# WRN inhibitor – qHTS for Inhibitors of WRN Helicase; Bifunctional 3'-5' exonuclease/ATP-dependent helicase WRN (Homo sapiens), Q14191; WRN helicase unwinding, fluorescent forked duplex, kinetic; Potency, µM (highest dose often 114 µM), inactives show top-dose activity change, negative = inhibition, actives largely listed as inhibitors; hit rate 0.46% among 360,000; AID 651768, 2012; note: % is set by controls: 0 for no effect and ±100 for the full control effect; nearly all actives have a fitted effect of over 55% in size
# Target sequence (Q14191 whole entry, looked up): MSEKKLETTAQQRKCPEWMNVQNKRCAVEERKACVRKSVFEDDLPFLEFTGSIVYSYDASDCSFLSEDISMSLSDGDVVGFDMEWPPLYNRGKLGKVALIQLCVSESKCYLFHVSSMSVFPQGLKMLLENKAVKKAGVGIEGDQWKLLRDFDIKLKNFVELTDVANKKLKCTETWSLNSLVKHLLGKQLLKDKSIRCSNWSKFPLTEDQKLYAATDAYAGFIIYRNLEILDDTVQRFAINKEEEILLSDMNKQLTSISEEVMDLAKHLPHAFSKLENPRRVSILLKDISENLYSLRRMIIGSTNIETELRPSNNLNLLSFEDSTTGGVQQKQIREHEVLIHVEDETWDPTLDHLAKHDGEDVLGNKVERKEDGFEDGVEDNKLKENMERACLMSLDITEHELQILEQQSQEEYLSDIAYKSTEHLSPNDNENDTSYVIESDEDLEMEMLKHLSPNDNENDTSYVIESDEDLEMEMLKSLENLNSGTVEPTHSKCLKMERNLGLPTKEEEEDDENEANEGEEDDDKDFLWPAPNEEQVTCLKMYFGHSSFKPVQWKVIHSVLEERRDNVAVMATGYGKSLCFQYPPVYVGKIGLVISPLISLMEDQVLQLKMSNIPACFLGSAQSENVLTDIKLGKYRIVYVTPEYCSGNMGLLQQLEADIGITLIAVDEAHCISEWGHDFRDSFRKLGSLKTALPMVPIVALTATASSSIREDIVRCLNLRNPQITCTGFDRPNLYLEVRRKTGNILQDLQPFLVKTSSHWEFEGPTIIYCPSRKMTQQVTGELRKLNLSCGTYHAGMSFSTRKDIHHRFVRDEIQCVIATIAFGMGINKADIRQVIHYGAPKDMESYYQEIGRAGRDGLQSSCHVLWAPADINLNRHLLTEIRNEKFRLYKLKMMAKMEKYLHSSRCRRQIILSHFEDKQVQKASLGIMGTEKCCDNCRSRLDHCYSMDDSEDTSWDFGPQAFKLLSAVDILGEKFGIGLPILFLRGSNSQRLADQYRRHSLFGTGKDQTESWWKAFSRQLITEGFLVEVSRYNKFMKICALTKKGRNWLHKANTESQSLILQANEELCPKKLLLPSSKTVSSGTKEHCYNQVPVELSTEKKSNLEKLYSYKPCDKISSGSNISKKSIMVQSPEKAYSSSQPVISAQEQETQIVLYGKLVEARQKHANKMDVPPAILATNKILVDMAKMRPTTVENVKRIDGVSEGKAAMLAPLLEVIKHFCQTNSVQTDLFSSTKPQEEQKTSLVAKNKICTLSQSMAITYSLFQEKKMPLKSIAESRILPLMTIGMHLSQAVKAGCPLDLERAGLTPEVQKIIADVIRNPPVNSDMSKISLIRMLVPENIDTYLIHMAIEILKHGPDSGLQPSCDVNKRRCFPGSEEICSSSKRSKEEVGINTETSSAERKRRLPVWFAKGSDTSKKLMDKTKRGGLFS
#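 Primary qHTS, 1536-well format. 20 nM WRN + compound, 15 min RT; start with 100 nM forked fluorophore/quencher duplex, 2 mM ATP (final); kinetic read ex 525/em 598 nm.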
# POLK inh – qHTS for Inhibitors of Polymerase Kappa. purified Pol kappa, fluorescent DNA synthesis assay, 10 min. Potency, µM (series often up to 107 µM), without a hit: at the top dose activity, negative = inhibition, most hits filed as inhibitors. hit rate 0.53% among 400,000. AID 588579, 2011; note: % is set by controls: 0 for no effect and ±100 for the full control effect
#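 Enzyme at 10 nM met test compounds for 15 min at room temperature. Substrate addition (50 nM final) began the reaction, which was monitored by fluorescence at 0 and 10 min.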
# POLI inh – qHTS for Inhibitors of Polymerase Iota | AID 588590, 2011 | hit rate 1% among 390,000 | DNA polymerase iota (Homo sapiens), Q9UNA4 | Potency, µM (highest dose often 115 µM), for the others: at the top dose activity, negative = inhibition, most hits filed as inhibitors | Pol iota fluorescent replication assay, 10 min
#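 Fluorescent replication assay read twice, at 0 min and 10 min after adding 50 nM (final) substrate. Enzyme (10 nM) and compounds were first incubated 15 min at room temperature; enzyme-free buffer wells were negative controls.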
# * hit, by the source's call; ? = inconclusive; · = no result given; ! = a repeat was not active; [ ] = another dose, or the depositor's remark. Rows were chosen to be rich in hits. Some 2.4% of all compounds tested hit in one or more screens of this group. Calls come from the whole dose curve; as a rule, active = well fitted curve in the direction sought with a large enough effect; inconclusive = small, poorly fitted or top-dose-only effect, or another doubt; inactive = no such curve, though single readings can be large; an effect the other way counts as inactive or inconclusive. Potency is the fitted concentration of half-maximal effect.
SMILES,FEN1 inh,Pol eta inh,Pol beta inh,WRN inhibitor,POLK inh,POLI inh
COc1ccc(NC(=O)c2cc3c([nH]c2=O)CC(c2ccccc2)CC3=O)cc1 (stereo not given),-1%,11%,-2%,·,0%[60.1 µM],25%
CCc1ccc(NS(=O)(=O)c2[nH]ncc2C(=O)OC)cc1,16%,-12%,?,·,-26%,79µM*
CCOC(=O)c1ccc(NC(=O)Cn2ncc(Cl)c(Cl)c2=O)cc1,-3%,?,2%,-20%[57.1 µM],-13%,28µM*
Cc1ccc2nc(-c3ccc(NC(=O)CSCC(=O)O)cc3)sc2c1,-8%,2%,-15%,-3%,-19%,2%
NC(=S)n1[nH]c(-c2ccc([N+](=O)[O-])cc2)c(N=Nc2ccc(O)cc2)c1=O,-19%,?,6%,-16%,?,?
O=C1C2C3CCCC3=C3CCCC3C2C(=O)N1c1ccccc1Cl (stereo not given),1%,·,·,·,?,-29%
CCOC(=O)c1ccc(NC(=O)Nc2ccn(C)n2)cc1,-3%,-4%,30%,-12%,-17%,89µM*
CCOC(=O)C1=C(C)N=c2s/c(=C\c3ccc(OCC(=O)O)cc3)c(=O)n2C1c1ccccc1OC (stereo not given),79µM*,40µM*,13%,-3%,-6%,17%
O=C(/C=C/c1ccccc1)NCc1ccc2c(c1)OCO2,3%,-19%,11%,2%,-10%,9%
COc1ccc2c(c1)-c1nc(/N=C/c3ccc(O)c(OC)c3)sc1CC2,-14%,-13%,15%,79µM*,-14%,4%
COc1ccc(C2=Nn3c(nnc3-c3ccccc3Cl)SC2)cc1OCC1CC1,4%,-23%,·,·,40µM*,30%
Cc1nc2c(C(=O)NCCc3ccccc3)c[nH]n2c(=O)c1Cc1ccc(F)cc1Cl,?,-30%,79µM*,·,-22%,?
Oc1ccc(/C=N/N2CCCCC2)c(O)c1O,?,-20%,35µM*,?,?,?
O=C1C(O)=C(O)C(=O)c2ccccc21,?,32µM*,·,5%,-14%,7.9µM*
CC(C)NC(=O)COC(=O)/C=C/c1ccco1,6%,?,40µM*,-8%[57.1 µM],-32%,79µM*
O=C(COc1ccc2ccccc2c1)NNC(=O)c1ccc([N+](=O)[O-])cc1,6%,79µM*,8.9µM*,-17%,-20%,?
CCOc1cc(C2Nc3ccccc3-c3nnc(SCc4ccccc4)nc3O2)ccc1OC (stereo not given),-13%,-16%,17%,·,-5%,-6%
COc1ccc(C(=O)NCC(=O)OCc2ccc(Br)cc2)cc1,2%,-6%,21%,3%,3%,-22%
CCOC(=O)c1[nH]c(C)c(C(=O)Nc2ccccc2F)c1C,-1%,25µM*,-24%,-2%,-5%,-18%
O=C(CBr)c1ccc(Oc2ccc(C(=O)C[n+]3ccccc3Cl)cc2)cc1,?,·,·,·,-7%,?
COc1ccc(C2=CC3=C(Br)C(=O)C(C)(OC(=O)c4ccc(Cl)nc4)C(=O)C3=CO2)cc1 (stereo not given),?,22µM*,50µM*,?,?,10µM*
CCC(C)NC(=O)c1ccc2c(c1)nc1n2CCCCC1 (stereo not given),2%,-9%,-15%,·,-13%[60.1 µM],-4%
COc1cccc(NC(=O)CSc2nc(C3CC3)nc3ccccc23)c1,-8%,40µM*,-2%,-10%[11.6 µM],3%,?
O=C(Nc1cccc(S(=O)(=O)N2CCOCC2)c1)c1ccc2ccccc2n1,-21%,-6%,1%,4%,5%,7%
O=C1COc2ccc(C(=O)COC(=O)/C=C/c3ccco3)cc2N1,-16%,?,·,-13%,?,45µM*
SMILES,FEN1 inh,Pol eta inh,Pol beta inh,WRN inhibitor,POLK inh,POLI inh
CC(=O)OC1C=C[C@@H](OC(C)=O)C1 (stereo not given in full),·,·,·,·,13%[60.1 µM],·
Cc1cccc(C)c1NC(=O)CCC(=O)N1Cc2ccccc2Oc2ncccc21,-3%,-6%,-30%,·,-2%,-19%
O=C(Nc1cc(C(=O)Nc2ccc(S(=O)(=O)O)cc2S(=O)(=O)O)cc(C(=O)Nc2ccc(S(=O)(=O)O)cc2S(=O)(=O)O)c1)Nc1cc(C(=O)Nc2ccc(S(=O)(=O)O)cc2S(=O)(=O)O)cc(C(=O)Nc2ccc(S(=O)(=O)O)cc2S(=O)(=O)O)c1,-119%,0.1µM*,0.22µM*,·,0.18µM*!,1.3µM*
COc1ccc(C2CC(=O)c3c(O)cc(O)cc3O2)cc1O (stereo not given),11%,1%,·,-6%,-17%,-8%
O=C(N/N=C/c1cccnc1)c1cc2c(ccc3ccccc32)o1,?,?,11µM*,-26%,-41%,?
O=C(O)c1ccccc1NCc1cccnc1,-12%,2%,·,7%,-11%,5%
Cc1ccc2ccc(C(Nc3ccccn3)c3ccccc3)c(O)c2n1 (stereo not given),-23%,-6%,26%,-4%,-19%,23%
N#CC(C#N)=Cc1ccc(-c2ccc(S(=O)(=O)N=C(N)N)cc2)o1,-7%,20µM*,7%,-42%,-19%,?
O=c1[nH]c(COc2ccccc2)nc2ccccc12,13%,-3%,14%,1%,-6%,-10%
COc1ccccc1CNc1ncnc2ccc(-c3ccoc3)cc12,·,·,·,·,-10%[60.1 µM],·
O=C(CS(=O)c1ccc(C(F)(F)F)cc1[N+](=O)[O-])Oc1ccccc1 (stereo not given),-15%,-2%,-15%,-26%,-18%,?
COc1ccc(-c2c[n+]3c4n2CCCCC4=C(c2ccccc2)C3)cc1,-1%,0%,11µM*,-2%,-6%,9%
CC1CCc2nc3ccc(S(=O)(=O)N4CCC(C(=O)N5CCCCC5)CC4)cc3c(C(=O)O)c2C1 (stereo not given),16%,-12%,26%,-6%,-7%,9%
Cn1c2ccccc2c2cc(/C=N/NC(=O)c3ccc(N)cc3)ccc21,-7%,?,10µM*,-4%,?,?
[N-]=[N+]=Nc1ccc(C(=O)CSC[C@H](NC(=O)CC[C@H](N)C(=O)O)C(=O)NCC(=O)O)cc1,·,?,?,·,?,28µM*
